Measurements from PubChem BioAssay (Tox21).
Values joined by “and” are separate entries in the source; they are usually repeats but may differ in a detail not shown here. Identical values can stand only once. Results filed as inconclusive are left out. Where a call stands in place of a potency, no number is given. More than one record can exist for a structure, and the calls need not agree. Active and inactive are the calls of the source. Unless noted, calls follow the shape of the full dose curve.

Tests used:
[1] = Nuclear factor erythroid 2-related factor 2/antioxidant responsive element (Nrf2/ARE) small molecule agonists: qHTS cell viability counter screen in human keratinocytes (AID 1919968; active = well fitted curve in the direction sought with a large enough effect in the repeat runs; an effect the other way counts as inactive or inconclusive; also: nearly all actives have a fitted effect of over 55% in size; also: potency is read from the fitted curve at half-maximal effect)
How it was run: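 HaCaT ARE reporter line, 1,500 cells/well; 5 h settle, 37 C/5% CO2; cpd in DMSO pinned; 23 h exposure; CellTiter-Fluor, 1 h; fluorescence.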

[2] = Nuclear factor erythroid 2-related factor 2/antioxidant responsive element (Nrf2/ARE) small molecule agonists: luciferase reporter gene qHTS assay in human keratinocytes (AID 1919969); also: nearly all actives have a fitted effect of over 35% in size; also: potency is read from the fitted curve at half-maximal effect
[3] = biological target: Gonadotropin-releasing hormone receptor (Homo sapiens) (UniProt P30968); experiment: Human gonadotropin-releasing hormone receptor (GnRHR) small molecule agonists, calcium flux assay in GnRHR-HEK293 cells (AID 1920063); also: nearly all actives have a fitted effect of over 35% in size
How it was run: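 GnRHR-HEK293, 1500 cells/well, 18 h 37 C/5% CO2; Ca dye 1 h 37 C; cpd pinned (DMSO), agonist mode; kinetic FL 480/540, 3 min, 1 s reads; 15 conc, n=3.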

[4] = biological target: KiSS-1 receptor (Homo sapiens) (UniProt Q969F8); experiment: Human kisspeptin (KISS1R) small molecule agonists, calcium flux assay in KISS1R-HEK293 cells (AID 1920064; active = well fitted curve in the direction sought with a large enough effect in the repeat runs; an effect the other way counts as inactive or inconclusive)
How it was run: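 Stable human KISS1R HEK293 line; 18 h plating, 37 C/5% CO2; calcium dye 1 h 37 C; compound pin transfer; kinetic fluorescence Ex/Em 480/540, 3 min.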

[5] = G protein-coupled receptor (GPCR) small molecule agonists, calcium flux assay: HEK293 wild type cell line counter screen (AID 1920065)
How it was run: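 Kinetic fluorescence at Ex/Em 480/540, recorded every second over 3 min, served as the read-out after compound addition. Each compound was tested at 15 concentrations in triplicate on cells pre-loaded with calcium dye for 1 h.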

[6] = p53 small molecule agonists, cell-based qHTS assay with human liver microsomes (AID 1963577)
How it was run: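 p53RE-bla reporter cells were pre-incubated 5 h at 37 C, then treated with compounds plus human liver microsomes (0.5 mg/mL final) and NADPH (0.5 mg/mL final) for 16 h at 37 C. Beta-lactamase activity was read by LiveBLAzer fluorescence after 2 h at room temperature.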

[7] = p53 small molecule agonists, cell-based qHTS assay with rat liver microsomes (AID 1963578)
How it was run: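 p53RE-bla cells were exposed to compounds together with rat liver microsomes (0.5 mg/mL final) and NADPH (0.5 mg/mL final) for 16 h at 37 C, then read by LiveBLAzer beta-lactamase fluorescence after 2 h at room temperature.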

[8] = p53 small molecule agonists, cell-based qHTS assay with human liver microsomes: qHTS cell viability counter screen (AID 1963579); also: nearly all actives have a fitted effect of over 45% in size; also: potency is read from the fitted curve at half-maximal effect
How it was run: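 p53RE-bla cells (4,000/well) were pre-incubated 5 h at 37 C, then given compounds in DMSO plus human liver microsomes (0.5 mg/mL final) and NADPH (0.5 mg/mL final) for 16 h at 37 C. Viability was read by CellTiter-Glo luminescence.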

[9] = p53 small molecule agonists, cell-based qHTS assay with rat liver microsomes: qHTS cell viability counter screen (AID 1963580); also: nearly all actives have a fitted effect of over 45% in size; also: potency is read from the fitted curve at half-maximal effect
How it was run: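 In HCT-116 cells carrying a p53 response element-bla reporter, compounds were metabolically activated in situ by rat liver microsomes with NADPH over 16 h. Cell ATP content then served as the cytotoxicity measure.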

[10] = p53 small molecule agonists, cell-based qHTS assay: qHTS cell viability counter screen (AID 1963581); also: nearly all actives have a fitted effect of over 45% in size; also: potency is read from the fitted curve at half-maximal effect
How it was run: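 HCT-116 p53RE-bla cells, 4,000/well, plated 5 h before compound pin transfer; 16 h at 37 C; bla substrate 2 h RT; then CellTiter-Glo, 30 min RT, luminescence.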

[11] = p53 small molecule agonists, cell-based qHTS assay (AID 1963582; active = well fitted activation curve with a large enough effect in the signal ratio in the repeat runs, not every such curve was filed as active; the % refers to the signal ratio)
How it was run: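 Reporter line: p53RE-bla. Pre-incubation 5 h, 37 C, 5% CO2; compound (DMSO, pin tool) 16 h, 37 C; B/G FRET substrate 2 h RT; fluorescence intensity read.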

[12] = biological target: 5-hydroxytryptamine receptor 2A (Homo sapiens) (UniProt P28223); experiment: 5-hydroxytryptamine receptor 2A (HTR2A) small molecule agonists, cell-based qHTS assay (AID 1963587); also: nearly all actives have a fitted effect of over 30% in size
How it was run: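 HTR2A-CHO cells, plated 18 h at 37 C/5% CO2, dye-loaded 1 h at 37 C; compounds in DMSO added by pin tool (agonist mode). Intracellular calcium flux read as kinetic fluorescence on FDSS over 2 min at 1 s intervals.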

[13] = biological target: Muscarinic acetylcholine receptor M1 (Homo sapiens) (UniProt P11229); experiment: Cholinergic receptor muscarinic 1 (CHRM1) small molecule agonists, cell-based qHTS assay (AID 1963589); also: nearly all actives have a fitted effect of over 35% in size
How it was run: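 Human M1 in stable CHO line; 18 h plating, 1 h dye load 37 C; cpd added (agonist mode); Ca2+ fluorescence kinetic read, 1 s intervals; 15 conc, 3 runs.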

[14] = cAMP Responsive Elements (CRE) small molecule agonists, cell-based qHTS assay (AID 1963590)
How it was run: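 HEK 293T CRE-bla, 2,000 cells/well, 18 h preincubation 37 C/5% CO2; cpds (DMSO) pinned, 3 h; LiveBLAzer B/G FRET substrate, 2 h RT.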

[15] = cAMP Responsive Elements (CRE) small molecule antagonists, cell-based qHTS assay (AID 1963591; active = well fitted inhibition curve with a large enough effect in the signal ratio in the repeat runs, not every such curve was filed as active; the % refers to the signal ratio)
How it was run: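 Beta-lactamase reporter read by FRET substrate (LiveBLAzer B/G) after 2 h at room temperature. CRE-bla HEK293T cells had received compound plus 0.25 uM (final) NKH477 for 3 h at 37 °C.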

[16] = biological target: Beta-2 adrenergic receptor (Homo sapiens) (UniProt P07550); experiment: Adrenergic beta2 receptor (ADRB2) small molecule antagonists, cell-based qHTS assay (AID 1963592); also: series mostly up to about 92 µM; nearly all actives have a fitted effect of over 50% in size
How it was run: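 Cells (CHO, stable ADRB2 overexpression) incubated 18-20hr at 37C; compounds added from DMSO; agonist mix (1nM isoproterenol, 100uM IBMX, 25uM Ro-20-1724) added; 0.5hr RT; d2-cAMP and anti-cAMP-cryptate added; 1hr RT; 665/615 nm read.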

[17] = biological target: D(2) dopamine receptor (Homo sapiens) (UniProt P14416); experiment: Dopamine D2 receptor (DRD2) small molecule agonists, cell-based qHTS assay (AID 1963594); also: nearly all actives have a fitted effect of over 35% in size
How it was run: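 HEK293 cells stably expressing DRD2 were cultured 24 h at 37 C, then given Ro20-1724 (0.1 mM final) and compounds for 10 min at room temperature. NKH477 (200nM) was then added for 30 min. cAMP was read by HTRF.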

[18] = biological target: Beta-2 adrenergic receptor (Homo sapiens) (UniProt P07550); experiment: Adrenergic beta2 receptor (ADRB2) small molecule agonists, cell-based qHTS assay (AID 1963593);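 also: CHO cells stably overexpressing human ADRB2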
How it was run: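 CHO cells stably over-expressing ADRB2 were plated overnight at 37C, then dosed with compounds plus a stimulation mix containing 100uM IBMX and 25uM Ro-20-1724 for 0.5hr at room temperature. cAMP was measured by HTRF competition, 1hr.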

[19] = biological target: D(2) dopamine receptor (Homo sapiens) (UniProt P14416); experiment: Dopamine D2 receptor (DRD2) small molecule antagonists, cell-based qHTS assay (AID 1963595; active = well fitted inhibition curve with a large enough effect in the signal ratio in the repeat runs, with a control signal flat; the % refers to the signal ratio)
How it was run: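 Cells were plated and grown for 24 h at 37 °C. Ro20-1724 (0.1 mM final) went in first, then compound for 10 min. NKH477 (200 nM) with quinpirole (12 nM) followed for 30 min at RT, then HTRF detection reagents for 1 h.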

Muscarinic acetylcholine receptor M1 (Homo sapiens), sequence (P11229 whole entry, looked up): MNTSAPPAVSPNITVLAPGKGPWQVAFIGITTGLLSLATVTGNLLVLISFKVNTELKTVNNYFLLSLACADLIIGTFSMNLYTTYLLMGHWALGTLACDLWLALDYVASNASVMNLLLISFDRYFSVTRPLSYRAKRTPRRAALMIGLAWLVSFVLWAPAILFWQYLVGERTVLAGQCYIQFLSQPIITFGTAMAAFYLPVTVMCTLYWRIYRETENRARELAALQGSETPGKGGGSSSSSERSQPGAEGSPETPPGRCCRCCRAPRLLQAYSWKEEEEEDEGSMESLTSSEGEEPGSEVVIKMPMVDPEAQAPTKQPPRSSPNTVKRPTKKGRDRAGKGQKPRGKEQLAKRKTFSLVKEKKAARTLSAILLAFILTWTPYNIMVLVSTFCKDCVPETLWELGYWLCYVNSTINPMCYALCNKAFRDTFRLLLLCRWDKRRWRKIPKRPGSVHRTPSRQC
Beta-2 adrenergic receptor (Homo sapiens), sequence (P07550 whole entry, looked up): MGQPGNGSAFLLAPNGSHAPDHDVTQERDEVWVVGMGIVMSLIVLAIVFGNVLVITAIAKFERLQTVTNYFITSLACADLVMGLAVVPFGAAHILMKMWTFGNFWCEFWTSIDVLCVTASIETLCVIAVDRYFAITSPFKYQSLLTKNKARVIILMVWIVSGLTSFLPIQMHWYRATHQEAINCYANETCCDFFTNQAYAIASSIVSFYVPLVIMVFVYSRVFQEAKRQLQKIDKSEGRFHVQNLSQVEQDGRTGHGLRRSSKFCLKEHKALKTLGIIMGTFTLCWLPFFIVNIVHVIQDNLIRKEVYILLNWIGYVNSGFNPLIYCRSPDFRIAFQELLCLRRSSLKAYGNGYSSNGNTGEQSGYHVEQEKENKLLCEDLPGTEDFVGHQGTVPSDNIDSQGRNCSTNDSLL
5-hydroxytryptamine receptor 2A (Homo sapiens), sequence (P28223 whole entry, looked up): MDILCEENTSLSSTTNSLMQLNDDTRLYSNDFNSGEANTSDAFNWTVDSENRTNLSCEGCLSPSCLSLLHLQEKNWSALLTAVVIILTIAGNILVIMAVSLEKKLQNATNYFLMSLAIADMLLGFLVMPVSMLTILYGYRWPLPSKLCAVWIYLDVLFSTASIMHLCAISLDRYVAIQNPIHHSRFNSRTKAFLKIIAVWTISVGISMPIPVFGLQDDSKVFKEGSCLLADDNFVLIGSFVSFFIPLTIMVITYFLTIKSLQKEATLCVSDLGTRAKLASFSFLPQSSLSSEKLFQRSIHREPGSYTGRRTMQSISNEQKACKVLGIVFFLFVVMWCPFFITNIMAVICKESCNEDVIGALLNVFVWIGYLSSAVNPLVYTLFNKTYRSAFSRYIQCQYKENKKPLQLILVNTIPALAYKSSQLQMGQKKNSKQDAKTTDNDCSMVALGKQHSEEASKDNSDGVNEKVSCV
Gonadotropin-releasing hormone receptor (Homo sapiens), sequence (P30968 whole entry, looked up): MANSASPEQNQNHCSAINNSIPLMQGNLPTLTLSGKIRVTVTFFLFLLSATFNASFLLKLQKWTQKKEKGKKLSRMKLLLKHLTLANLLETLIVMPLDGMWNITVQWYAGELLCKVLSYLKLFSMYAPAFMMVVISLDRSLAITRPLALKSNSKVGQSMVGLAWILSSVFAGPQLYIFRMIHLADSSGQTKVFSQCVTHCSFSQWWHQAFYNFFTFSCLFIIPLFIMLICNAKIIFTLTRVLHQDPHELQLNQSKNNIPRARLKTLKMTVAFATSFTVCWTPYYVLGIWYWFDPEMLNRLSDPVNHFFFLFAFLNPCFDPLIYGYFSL
KiSS-1 receptor (Homo sapiens), sequence (Q969F8 whole entry, looked up): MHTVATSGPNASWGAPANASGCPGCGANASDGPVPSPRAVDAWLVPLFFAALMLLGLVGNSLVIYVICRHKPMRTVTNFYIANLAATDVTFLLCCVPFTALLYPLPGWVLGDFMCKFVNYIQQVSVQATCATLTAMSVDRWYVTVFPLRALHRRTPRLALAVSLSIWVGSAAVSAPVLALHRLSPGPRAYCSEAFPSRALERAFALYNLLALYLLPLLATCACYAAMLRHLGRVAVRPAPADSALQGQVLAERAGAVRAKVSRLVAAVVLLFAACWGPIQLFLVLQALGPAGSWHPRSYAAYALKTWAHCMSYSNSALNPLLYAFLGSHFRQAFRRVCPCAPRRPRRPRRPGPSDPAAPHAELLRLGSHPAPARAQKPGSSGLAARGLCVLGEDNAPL
D(2) dopamine receptor (Homo sapiens), sequence (P14416 whole entry, looked up): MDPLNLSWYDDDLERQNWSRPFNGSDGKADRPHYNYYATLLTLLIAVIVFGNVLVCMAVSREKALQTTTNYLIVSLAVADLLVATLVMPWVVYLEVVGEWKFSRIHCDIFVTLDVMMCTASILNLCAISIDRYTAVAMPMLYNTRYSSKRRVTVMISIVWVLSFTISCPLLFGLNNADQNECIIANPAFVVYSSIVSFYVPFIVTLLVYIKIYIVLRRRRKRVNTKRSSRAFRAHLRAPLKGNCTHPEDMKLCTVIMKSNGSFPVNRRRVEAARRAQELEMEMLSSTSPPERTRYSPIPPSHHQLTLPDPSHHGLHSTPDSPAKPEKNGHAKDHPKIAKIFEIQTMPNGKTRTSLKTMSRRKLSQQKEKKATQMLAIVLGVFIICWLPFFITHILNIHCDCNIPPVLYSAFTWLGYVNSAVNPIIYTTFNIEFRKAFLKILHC

Row | Compound | Potency [1] | Potency [2] | Potency [3] | Potency [4] | Potency [5] | Potency [6] | Potency [7] | Potency [8] | Potency [9] | Potency [10] | Potency [11] | Potency [12] | Potency [13] | Potency [14] | Potency [15] | Potency [16] | Potency [17] | Potency [18] | Potency [19]
1 | O=c1cc[nH]c(=O)[nH]1 | inactive | inactive | inactive | inactive | inactive | inactive | inactive | inactive | inactive | inactive | inactive | inactive | inactive | inactive | inactive | inactive | inactive |  | 
2 | Cc1cc(=O)n(-c2ccccc2)n1C | inactive | inactive | inactive | inactive | inactive | inactive | inactive | inactive | inactive | inactive | inactive |  |  | inactive | inactive | inactive | inactive | inactive | inactive
3 | CC12CCC(CC1)C(C)(C)O2 | inactive | inactive | inactive | inactive | inactive | inactive | inactive | inactive | inactive | inactive | inactive |  |  | inactive | inactive | inactive | inactive | inactive | inactive
4 | O=c1c(O)c(-c2ccc(O)cc2)oc2cc(O)cc(O)c12 | inactive | 17.2 µM (active) and inactive | inactive | inactive | inactive | inactive | inactive | inactive | inactive | inactive | inactive | inactive | inactive |  |  | inactive | inactive |  | 
5 | N[C@@H](Cc1cc(I)c(Oc2cc(I)c(O)c(I)c2)c(I)c1)C(=O)O | inactive | inactive | inactive | inactive | inactive | inactive | inactive | inactive | inactive | inactive | inactive | inactive |  | inactive | inactive | inactive | inactive | inactive | inactive
6 | CC1Cc2ccccc2N1NC(=O)c1ccc(Cl)c(S(N)(=O)=O)c1 (stereo not given) | inactive | inactive | inactive | inactive | inactive | inactive | inactive | inactive | inactive | inactive | inactive |  |  | inactive | inactive | inactive | inactive |  | inactive
7 | NC(=NCCCCCCN=C(N)/N=C(\N)Nc1ccc(Cl)cc1)/N=C(\N)Nc1ccc(Cl)cc1 | 24.2 µM (active) [middle of 5 runs] | inactive | inactive | inactive | inactive | inactive | inactive | 40.4 µM (active) and 28.7 µM (active) and inactive | 32.1 µM (active) and 41.5 µM (active) and inactive | 45.3 µM (active) and inactive | inactive | inactive | inactive | inactive |  |  | inactive |  | 
8 | CC(=O)[C@@]1(O)CC[C@H]2[C@@H]3C[C@H](C)C4=CC(=O)C=C[C@]4(C)[C@@]3(F)[C@@H](O)C[C@@]21C | inactive | inactive | inactive | inactive | inactive | inactive | inactive | inactive | inactive | inactive | inactive |  |  | inactive | inactive | inactive | inactive | inactive | inactive
9 | NNCCc1ccccc1 | inactive | 3.87 µM (active) and 8.41 µM (active) | inactive | inactive | inactive | inactive | inactive | inactive | inactive | inactive | inactive |  |  | inactive | inactive | inactive | inactive | inactive | inactive
10 | NC(=O)c1ccccc1O | inactive | inactive | inactive | inactive | inactive | inactive | inactive | inactive | inactive | inactive | inactive |  |  | inactive | inactive | inactive | inactive | inactive | inactive
11 | NC(=O)c1cccnc1 | inactive | inactive | inactive | inactive | inactive | inactive | inactive | inactive | inactive | inactive | inactive |  |  | inactive | inactive | inactive | inactive | inactive | inactive
12 | CCCCC1C(=O)N(c2ccccc2)N(c2ccccc2)C1=O | inactive | inactive | inactive | inactive | inactive | inactive | inactive | inactive | inactive | inactive | inactive |  |  | inactive | inactive | inactive | inactive | inactive | inactive
13 | CC(=O)Nc1nnc(S(N)(=O)=O)s1 | inactive | inactive | inactive | inactive | inactive | inactive | inactive | inactive | inactive | inactive | inactive |  |  | inactive | inactive | inactive | inactive | inactive | 
14 | CC(O)C(=O)O (stereo not given) | inactive | inactive | inactive | inactive | inactive | inactive | inactive | inactive | inactive | inactive | inactive |  |  | inactive | inactive | inactive | inactive | inactive | inactive
15 | CCOC(=O)C(C)(C)Oc1ccc(Cl)cc1 | inactive | inactive | inactive | inactive | inactive | inactive | inactive | inactive | inactive | inactive | inactive |  |  | inactive | inactive | inactive | inactive | inactive | inactive
